# Compound activity (PubChem)
# In the library only some 2.6% were active in any assay of this set; here they are far more common.
# PKA-R2B act = PKA-R2B complex activation. P22694+P31323. PKA-R2B holoenzyme dissociation, Cy5-IP20 fluorescence polarization; R2B truncated from residue 108, S112A mutant; 0% DMSO only, 100% 113 µM cGMP. activation, % at 11.4 µM. 340,000 compounds, 0.079% hits. AID 504700;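 active means activation above a cutoff set at the mean over all compounds plus 3 SD, cut at about 18% in these data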;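 further: higher means more holoenzyme dissociation and a rise in polarization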
# Target sequence (P31323 whole entry, looked up, other chains not shown, the tested form may be a part): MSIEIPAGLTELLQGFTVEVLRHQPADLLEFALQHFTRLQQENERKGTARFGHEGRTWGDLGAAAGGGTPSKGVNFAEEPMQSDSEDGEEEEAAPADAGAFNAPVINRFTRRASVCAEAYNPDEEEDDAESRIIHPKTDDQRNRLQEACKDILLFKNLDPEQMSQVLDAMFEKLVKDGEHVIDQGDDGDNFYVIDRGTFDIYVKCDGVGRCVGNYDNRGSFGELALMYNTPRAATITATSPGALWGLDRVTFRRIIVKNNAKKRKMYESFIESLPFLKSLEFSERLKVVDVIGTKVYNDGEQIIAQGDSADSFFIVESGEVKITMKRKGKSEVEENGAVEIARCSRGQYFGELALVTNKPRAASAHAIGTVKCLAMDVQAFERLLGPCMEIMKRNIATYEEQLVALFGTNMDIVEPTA
# PAFAH2 inh = PAFAH2 (human) inhibition; recombinant PAFAH2, FP-rhodamine activity probe, fluorescence polarization; Q99487; inhibition, % at 3.39 µM; 340,000 compounds, 0.99% hits;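 active means inhibition above the mean over all tested compounds plus 3 SD, cut at about 30% in these data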;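 further: inhibitors block probe labeling of enzyme so polarization drops; 0% = enzyme with DMSO and 100% = wells lacking PAFAH2 protein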
# PAFAH1B3 FP inh = blocks human PAF acetylhydrolase 1B catalytic subunit 3; Q15102; recombinant PAFAH1B3, FP-rhodamine probe, fluorescence polarization; inhibition, % at 3.39 µM; 340,000 compounds, 0.28% hits; AID 492972;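 active means inhibition above the screen-wide average of all tested compounds plus 3 SD, cut at about 25% in these data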;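 further: 0% = enzyme with DMSO only and 100% = wells lacking PAFAH1B3 protein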
# PKA-R1A activ = activates the PKA-R1A holoenzyme complex; P00514+P68181; PKA-R1A dissociation, Cy5-IP20 fluorescence polarization; scaled: DMSO 0%, 113 µM cGMP 100%; AID 504707; 340,000 compounds, 0.083% hits; activation, % at 11.4 µM;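 active means percent activation above the mean of all tested compounds plus 3 SD, cut at about 19% in these data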;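 further: higher means more PKAc released from R1A so a rise in polarization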
# PAFAH1B2 FP inh = inhibitors of human PAFAH1B2. P68402. recombinant PAFAH1B2, FP-rhodamine activity probe, fluorescence polarization. inhibition, % at 3.39 µM. 340,000 compounds, 1.2% hits;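 active means inhibition above the mean of all tested compounds plus 3 SD, cut at about 24% in these data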;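 further: 0% = enzyme with DMSO and 100% = wells lacking PAFAH1B2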
# pPAFAH inh = pPAFAH (human) enzyme inhibition; Q13093; recombinant pPAFAH, FP-rhodamine probe fluorescence polarization; inhibition, % at 3.39 µM; 330,000 compounds, 1.5% hits;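 active means inhibition above the mean inhibition across the screen plus 3 SD, cut at about 25% in these data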;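 further: inhibitors block binding of the rhodamine activity-based probe so polarization drops; 0% = enzyme with DMSO and 100% = wells lacking pPAFAH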
# pPAFAH FP conf = pPAFAH (human) inhibition, confirmed | shares compounds with pPAFAH inh | recombinant pPAFAH, FP-Rh probe fluorescence polarization | inhibition, % at 3.39 µM | 2,300 compounds, 72% hits;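 active means mean inhibition of the triplicate above the hit cutoff set for the earlier primary screen, cut at about 25% in these data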;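 further: 0% = enzyme with DMSO and 100% = wells lacking pPAFAH enzyme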
# The depositor's hits bear a star; / = no result given; ! = not active in a repeat.
SMILES,PKA-R2B act,PAFAH2 inh,PAFAH1B3 FP inh,PKA-R1A activ,PAFAH1B2 FP inh,pPAFAH inh,pPAFAH FP conf
Cc1ccc(C)c(OCC(=O)Nc2ccc(S(=O)(=O)Nc3ccccn3)cc2)c1,-5,-7,-3,-2,0,-7,/
CCCCC(=O)NC(c1ccc(Cl)cc1)c1ccc2cccnc2c1O (configuration not stated),-9,3,6,-18,3,11,/
COc1ccccc1CNC(=O)COC(=O)c1n[nH]c2ccccc12,-2,19,3,-10,4,-1,/
Nc1c(C(=O)Nc2nc3ccccc3s2)sc2nc(-c3cccs3)ccc12,-2,18,6,5,9,50*,43*
Oc1ccc(-c2cn3c(n2)SCC3)cc1O,-1,23,12,-4,5,56*,21
CC(=O)OCCCNc1cc(SCc2ccco2)c2nonc2c1[N+](=O)[O-],-2,13,3,0,-1,39*,3
COc1ccc(C(C(=O)NCC2CCCO2)N(Cc2cccs2)C(=O)c2snc(C(N)=O)c2N)cc1OC (configuration not stated),-10,6,0,5,5,38*,5
CCOCCn1c(=O)c2c(nc3n2CCCN3Cc2ccccc2)n(C)c1=O,0,1,1,-1,2,42*,3
O=C(NCC(=O)N1CCN(c2ccccc2O)CC1)C1CCCCC1,3,24,8,-5,2,37*,24
O=C(CC1Sc2ccccc2NC1=O)NNc1ccc(F)cc1 (configuration not stated),-4,1,11,-3,3,/,/
Cc1ccc(C)c(S(=O)(=O)NC(C)CCc2ccccc2)c1 (configuration not stated),5,9,3,-7,29*,-5,/
Cc1cccc(N=C2NC(=O)/C(=C/C=C/c3ccco3)S2)c1C,0,48*,9,-4,9,71*,66*
O=S(=O)(c1ccc(SCc2ccc(Cl)cc2)nc1)N1CCCC1,0,2,6,-2,26*,-1,/
Nc1ccc(NC(=O)c2ccccc2)c2c1C(=O)c1ccccc1C2=O,-6,-3,3,6,-3,2,/
CC(=O)[C@]1(O)Cc2c(O)c3c(c(O)c2[C@@H](O[C@H]2C[C@H](N)[C@H](O)[C@H](C)O2)C1)C(=O)c1ccccc1C3=O,/,/,/,/,/,59*,69*
O=C(O)COc1cccc(/C=C2/SC(=S)N(Cc3ccccc3)C2=O)c1,-2,1,-1,-12,3,40*,33*
O=C(NCc1cccc(Br)c1)c1cc(-c2ccccc2)nn1CC1CC(c2cccc([N+](=O)[O-])c2)=NO1 (configuration not stated),1,-28,-20,-5,-13,4,/
CC(NC(=S)Nc1cccc(F)c1)C(c1cccs1)N1CCOCC1 (configuration not stated),-2,5,8,6,8,47*,2
CCN(CC)c1ccc(C(=O)O)cc1,-9,0,7,-16,2,2,/
CCCCCn1c(SCC2CCCO2)nc2cc(C(=O)N3CCC(C(N)=O)CC3)ccc2c1=O (configuration not stated),4,-2,-4,-12,3,42*,23
O=C(Cn1cnc2ccccc2c1=O)Nc1ccc(S(=O)(=O)N2CCCC2)cc1,-9,1,2,-6,1,-1,/
CCCn1nc([N+](=O)[O-])c(C(C#N)c2nc3ccccc3s2)c(Cl)c1=O (configuration not stated),-9,60*,14,3,15,56*,51*
O=C(CSc1nc2ccccc2n1CCc1ccccc1)N1CCOCC1,-10,1,-3,0,-1,-2,/
O=C(O)Cc1ccc(N=Nc2c(O)c(C(=O)O)cc3ccccc23)cc1,-2,24,8,-9,4,67*,34*
CCCOc1ccc(/C=N/n2nnnc2N)cc1OC,1,4,2,-1,-2,/,/
SMILES,PKA-R2B act,PAFAH2 inh,PAFAH1B3 FP inh,PKA-R1A activ,PAFAH1B2 FP inh,pPAFAH inh,pPAFAH FP conf
NS(=O)(=O)c1ccc(N2C(=O)CCCC2=O)cc1,10,/,/,4,/,/,/
C=CCn1c(SC(C)C(=O)Nc2ccc(F)c(F)c2F)nnc1C1CC1 (configuration not stated),-13,0,-7,-6,0,35*,2
CCSCC1COC(c2cccn2Cc2ccc(C)cc2)=N1 (configuration not stated),-15,0,0,-4,2,0,/
COc1cc(C(C)=O)ccc1Oc1cc(NN2CCCCC2)c([N+](=O)[O-])cc1[N+](=O)[O-],-15,-7,11,-2,1,-1,/
C/C(CC(=O)N1CCCC1)=N\NC(=O)c1cc2ccccc2cc1O,-13,12,7,-4,4,48*,15
CCCOc1ccc(/C=C/C(=O)N2CCOCC2)cc1,-1,-2,5,10,5,1,/
CN(CCO)c1ccc(C=NNc2ccc([N+](=O)[O-])cc2S(=O)(=O)Nc2ccccc2C(=O)O)cc1,/,/,/,/,/,49*,55*
CN(Cc1ccc(OC(F)F)cc1)C(=O)/C=C/c1ccc(S(=O)(=O)N2CCOCC2)cc1,-7,3,15,3,5,-1,/
Cc1ccc(S(=O)(=O)NC(C)C(=O)NC(C)c2cccs2)cc1 (configuration not stated),8,-10,-2,-10,7,4,/
CCN(Cc1nc2ccccc2c(=O)[nH]1)C(=O)c1cccc(S(=O)(=O)N2CCc3ccccc32)c1,-6,5,-6,-6,4,-1,/
CC(=O)N1c2ccc(S(=O)(=O)N3CCC(C(=O)NCCc4ccc(Cl)cc4)CC3)cc2CC1C (configuration not stated),-8,12,4,-13,20,8,/
Cc1cc(C)c(C(=O)NNC(=O)c2cccnc2)c(C)c1,7,4,10,-9,5,0,/
O=C(COC(=O)c1ccccn1)NC1CCCCC1,-9,7,5,-2,-1,6,/
CCOC(=O)c1cc(C#N)c(SCC(=O)c2cc(C#N)c(SC)nc2C)[nH]c1=O,-8,4,9,-5,4,14,/
O=S(=O)(NC(=NC1CCCCC1)c1ccccc1F)c1ccccc1,-4,1,2,7,2,2,/
COc1cc(CNc2ccc(O)cc2)cc(Br)c1OCc1ccccc1F,-6,7,10,6,10,39*,8
CCN(CC)S(=O)(=O)c1ccc(Cl)c(NC(=O)COC(=O)/C=C/c2ccc(O)c(OC)c2)c1,10,75*,0,3,-3,37*,13
N[C@@H](Cc1cc(I)c(Oc2ccc(O)c(I)c2)c(I)c1)C(=O)O,-10,27,3,-20,7,69*!,71*
CC1=CC(C)(C)NC(=S)N1c1ccccc1C,2,-1,4,3,3,2,/
